Assay outcomes: PubChem BioAssay, several laboratories
A selection: hits, their analogues and other compounds. The true share with any hit is near 5.6%.
H9c2 protect – cardioprotection against H2O2-induced cell death, primary screen, uHTS, H9c2 cells, ATPLite luminescence; H9c2 cardiomyocytes, H2O2 injury protection, 2 h; protection from H2O2 cell death, % at 20 µM; hit rate 0.63% among 360,000; AID 588492, 2011;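 active = compounds giving at least 50% protection of heart cells from peroxide-induced death in the single-dose screen, raw or plate-pattern-corrected value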
PfGluPho inh – PfG6PD enzyme inhibitors, primary screen, biochemical, fluorescence intensity, uHTS; AID 504690, 2011; hit rate 0.78% among 350,000; inhibition, % at 20 µM; PfGluPho enzyme, NADPH resazurin-diaphorase fluorescence; glucose-6-phosphate dehydrogenase-6-phosphogluconolactonase (Plasmodium falciparum 3D7);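 active = inhibition reaching at least a set limit at 20 µM in the primary screen, cut at about 59% in these data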
PHOSPHO1 inh – PubChem AID 1565 | Phosphoethanolamine/phosphocholine phosphatase (Homo sapiens), Q8TCT1 | recombinant PHOSPHO1, absorbance phosphatase assay | inhibition, % at 13.3 µM | hit rate 1.1% among 290,000; in the data active = inhibition above about 60%
Target sequence (Q8TCT1 whole entry, looked up): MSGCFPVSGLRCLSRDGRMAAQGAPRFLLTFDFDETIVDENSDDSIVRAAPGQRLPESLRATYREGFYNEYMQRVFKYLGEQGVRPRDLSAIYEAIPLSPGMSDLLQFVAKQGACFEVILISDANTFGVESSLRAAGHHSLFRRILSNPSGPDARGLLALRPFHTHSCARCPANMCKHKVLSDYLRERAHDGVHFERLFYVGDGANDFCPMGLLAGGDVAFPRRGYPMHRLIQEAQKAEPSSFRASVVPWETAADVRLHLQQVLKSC
ALR inh – inhibitors of human ALR sulfhydryl oxidase, primary screen, biochemical, H2O2 detection, HRP-luminol luminescence, single point. purified ALR, DTT oxidation. FAD-linked sulfhydryl oxidase ALR (Homo sapiens), P55789. AID 485317, 2010. hit rate 3.8% among 290,000. inhibition, % (concentration not given with the values);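 active = mean replicate inhibition above about 79%, with every replicate also reaching it, limit read from the data; inconclusive = only one of the two criteria met; inactive = mean below limit and not every replicate reaching it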
Target sequence (P55789 whole entry, looked up): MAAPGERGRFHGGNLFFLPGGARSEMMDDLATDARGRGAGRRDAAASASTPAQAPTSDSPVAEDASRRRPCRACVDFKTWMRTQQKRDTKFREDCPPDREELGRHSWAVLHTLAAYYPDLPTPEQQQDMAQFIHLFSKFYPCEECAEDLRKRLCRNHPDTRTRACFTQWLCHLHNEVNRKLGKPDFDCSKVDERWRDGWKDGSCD
M18AAP inhibitor – PfM18AAP inhibitors, malaria aminopeptidase, primary screen, biochemical, QFRET, recombinant enzyme; M18 aspartyl aminopeptidase (Plasmodium falciparum 3D7); H-Glu-NHMec fluorogenic cleavage; inhibition, % at 7.35 µM; hit rate 1.2% among 290,000; AID 1822, 2009;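 active = inhibition above the campaign mean inhibition over all tested compounds plus 3 SD, cut at about 28% in these data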
Of the large screens only hits and unclear results are named; the others gave an inactive call.

Cc1ccc(/C=N/Nc2cc(C)nc(NCc3ccccc3)n2)cc1	none (no result: ALR inh)
O=C(COc1ccccc1)N1CCN=C1SCc1ccccc1F	none
CSCCC(NC(=O)COc1ccccc1)C(=O)N1CCN(c2ccccc2O)CC1 (stereo not given)	none (no result: PHOSPHO1 inh, M18AAP inhibitor)
O=C1NC(=O)c2c(Br)c(Br)c(Br)c(Br)c21	H9c2 protect 59 (no result: PHOSPHO1 inh, ALR inh, M18AAP inhibitor)
COc1c2ccoc2nc2c(OC)c(O)ccc12	ALR inh 99
Clc1ccc(Nc2nc(-c3ccncc3)cs2)cc1	none (no result: PHOSPHO1 inh)
CC(=O)c1c(O)c(C)c(O)c2c1OC1=CC(=O)C(C(C)=O)C(=O)[C@@]12C (stereo not given in full)	none (no result: ALR inh)
Cc1cccc(OCCCC(=O)NNC(=O)c2ccccn2)c1	H9c2 protect 50 (no result: PHOSPHO1 inh, M18AAP inhibitor)
COC(=O)c1[nH]c(=O)c2ccccc2c1O	ALR inh 98
COc1ccc(S(=O)(=O)N(C)[C@H]2C[C@H]3c4cc(Oc5ccccc5C)ccc4CCN3C(=O)[C@H]2[C@H](C)O)cc1	none (no result: PHOSPHO1 inh, ALR inh, M18AAP inhibitor)
O=[N+]([O-])c1ccc(COc2cccc(CN3CCOCC3)c2)cc1	none (no result: PHOSPHO1 inh, ALR inh, M18AAP inhibitor)
C[C@H]1COC[C@@H](C/C=C/c2ccccc2)N1c1ccccc1	none (no result: PHOSPHO1 inh, ALR inh, M18AAP inhibitor)
O=C1CC(O)(C(F)F)Oc2ccc3ccccc3c21 (stereo not given)	PHOSPHO1 inh 67.4
O=C(CSc1nnc(-c2ccc(O)cc2)n1-c1ccccc1)CC(=O)Nc1ccccc1	M18AAP inhibitor 33
O=C(O)C(Cc1ccccc1)N=C(NS(=O)(=O)c1ccccc1)c1ccccc1 (stereo not given)	none (no result: PHOSPHO1 inh, M18AAP inhibitor)
CC(C)c1ccc(NC(=O)CSc2nc(=O)n(CCCN3CCOCC3)c3c2CCCC3)cc1	ALR inh 99.0 (no result: PHOSPHO1 inh, M18AAP inhibitor)
O=C(NCCCN1CCOCC1)c1ccc(CNS(=O)(=O)c2ccc(F)cc2)cc1	none
CCOc1ccccc1N1C(=O)CC(N(O)c2ccccc2)C1=O (stereo not given)	ALR inh 95
O=C(O)C1Sc2[nH]c(=O)sc2C2c3cc(Br)ccc3OC(=O)C12 (stereo not given)	none (no result: ALR inh)
COc1cccc(-n2nnnc2S(C)(=O)=O)c1	ALR inh 99
CC(Oc1ccccc1)C(=O)Nc1ccccc1O (stereo not given)	ALR inh 90
CC(NC(=O)CSc1nnc(CC(=O)Nc2ccc(Cl)c(Cl)c2)n1C)c1ccccc1 (stereo not given)	PHOSPHO1 inh 95.4
Cc1ccc(NC(=O)C(C)Sc2nc(-c3ccccc3)cc(=O)[nH]2)cc1 (stereo not given)	none
O=C(NC1CCCCC1)C(c1cc2ccccc2o1)N1CCOCC1 (stereo not given)	none (no result: PfGluPho inh, PHOSPHO1 inh, ALR inh, M18AAP inhibitor)
CCn1c(SCCN2CCCCC2)nc2c1c(=O)n(C)c(=O)n2C	none (no result: PHOSPHO1 inh, ALR inh, M18AAP inhibitor)
COC(=O)c1[nH]c2ccc(C)cc2c1NC(=O)CN1CCN(Cc2ccccc2)CC1	PHOSPHO1 inh 85
Cc1ccccc1NC(=O)Cc1nnc(SCC(=O)NC2CCCC2)n1C	none
CCN(CC)C(=O)CSc1nc2ccc(NC(=O)CSc3nccn3C)cc2s1	ALR inh 98.8
COc1ccccc1CNS(=O)(=O)CCNCCc1ccccc1	none (no result: PHOSPHO1 inh, ALR inh, M18AAP inhibitor)
CCOC(=O)C1(Cc2cccc(Cl)c2)CCCN(C(=O)c2ccc(C)nc2)C1 (stereo not given)	PHOSPHO1 inh 63
COc1ccc(CC(=O)NCc2nnc(SCC(=O)Nc3ccc(OC)cc3)n2C)cc1	PHOSPHO1 inh 65.8
CN(C(=O)COC(=O)CCc1nc2ccccc2c(=O)[nH]1)C1CCS(=O)(=O)C1 (stereo not given)	none (no result: ALR inh)
COc1cccc(CNC(=O)Cn2cccc2C(=O)c2ccccc2C)c1	PHOSPHO1 inh 64.0
O=C(NCC(F)(F)F)c1csc([C@@H]2O[C@H](CO)[C@H](O)[C@H](O)[C@H]2O)n1	none (no result: PfGluPho inh, PHOSPHO1 inh, ALR inh, M18AAP inhibitor)
Cc1ccc(C)c(Nc2nc3nonc3nc2N2CCOCC2)c1	PHOSPHO1 inh 61
COCCSc1ccccc1C(=O)NCc1ccco1	M18AAP inhibitor 30
COC(=O)c1cc(S(=O)(=O)NC2CCC(C)CC2)cn1C (stereo not given)	PHOSPHO1 inh 64
Cc1nn(-c2ccccc2)c(Cl)c1C(=O)Nc1nnc(C2CCCCC2)s1	none
O=C(NCc1cccnc1)c1ccc2c(c1)N(Cc1ccccc1)CCS2	ALR inh 92, M18AAP inhibitor 30
COc1cc(/C=N/N2C(C)CCCC2C)cc(Br)c1O (stereo not given)	ALR inh 99
CC(=O)NC(CC(=O)N1CCCC1)c1ccccc1 (stereo not given)	none
Cn1c(=O)c2c(SC3CCCC3)nc(CC(C)(C)C)nc2n(C)c1=O	none (no result: H9c2 protect, PfGluPho inh, PHOSPHO1 inh, ALR inh)
COc1ccc(-n2c(Cc3cccn3C)nnc2SCC(=O)Nc2cccc(C)c2C)cc1	ALR inh 89
CCn1c(SCC(=O)Nc2cccc(C(C)=O)c2)nnc1C(C)C	ALR inh 98.8
CCC[n+]1c(C)sc2c(OC)ccc(OC)c21	M18AAP inhibitor 28
CCN=c1scc(C)n1/N=C/c1cc(Br)c(O)c(OC)c1	ALR inh 87, M18AAP inhibitor 35
CC(C)Oc1ccc(S(=O)(=O)N2CCOCC2)cc1NC(=O)C1=COCCO1	none (no result: PHOSPHO1 inh, M18AAP inhibitor)
O=C(CCc1nnc2ccc(NCc3ccccc3)nn12)NC1CCCC1	none
COc1ccc(-c2c(C)nn3c(NC4CCCC4)cc(C)nc23)cc1OC	none (no result: ALR inh)
Cn1c(N)cc(=O)n(Cc2ccccc2)c1=O	ALR inh 99.0
CC(=O)Nc1ccc(C(=O)CSc2nccc(=O)[nH]2)cc1	ALR inh 99.0
O=C(c1cc2ccccc2o1)N1CCN=C1SCc1cccnc1	ALR inh 99
Cc1ccc(C(=O)OCC(=O)Nc2ccc(C)c(S(=O)(=O)N3CCCCC3)c2)o1	none (no result: PHOSPHO1 inh, ALR inh, M18AAP inhibitor)
Cc1ccc(C(=O)NCc2ccco2)cc1Br	none
O=C1NC(=O)C(=O)N1	none (no result: PHOSPHO1 inh, M18AAP inhibitor)
COc1ccc(NC(=O)CSc2nnc(C3CCCCC3)n2N)cc1	none
COC(=O)C(Cc1ccccc1)NC(=O)CNC(=O)c1ccccc1OC (stereo not given)	none (no result: ALR inh)
CCOC(=O)C1CCN(c2cc3c(cc2NC(=O)c2ccccc2)n(C)c(=O)n3C)CC1	H9c2 protect 65.6
CC1(C)CC(=O)C(C=Nc2ccc(O)cc2)=C(O)C1	ALR inh 99
CC1(c2ccccc2)NC(=O)N(CC(=O)Nc2ccc(S(=O)(=O)Nc3ncccn3)cc2)C1=O (stereo not given)	ALR inh 98 (no result: PHOSPHO1 inh, M18AAP inhibitor)
Cc1nc2scc(-c3ccccc3)c2c(=O)n1N	none
COc1ccc(C(=O)C(=NNc2ccccc2)c2ccc(OC)cc2)cc1	none (no result: PHOSPHO1 inh, ALR inh, M18AAP inhibitor)
COc1ccc([N+](=O)[O-])cc1NC(=O)C(C)OC(=O)Cn1[nH]c(=O)c2ccccc2c1=O (stereo not given)	H9c2 protect 58 (no result: PHOSPHO1 inh, M18AAP inhibitor)
O=C(O)C1CCCN(S(=O)(=O)c2ccccc2)C1 (stereo not given)	none
CCOC(=O)C(Cc1c[nH]c2cc([N+](=O)[O-])ccc12)(NC(C)=O)C(=O)OCC	none (no result: PHOSPHO1 inh, ALR inh, M18AAP inhibitor)
O=C(O)CCN1C(=O)/C(=C\c2ccc(-c3nc4ccccc4s3)o2)SC1=S	PHOSPHO1 inh 94, ALR inh 98
O=C(N/N=C/c1ccccn1)c1cccs1	H9c2 protect 56
